About 11,000 (3.1%) of roughly 360,000 compounds were called active. Where a call stands in place of a potency, no number is given. Another 4% or so got no clear call; they are omitted. The sample holds actives, similar compounds and a random draw of the others, so the mix is not that of the screen. Calls come from the whole dose curve; as a rule, active = well fitted inhibition curve with a large enough effect; inconclusive = small, poorly fitted or top-dose-only effect; inactive = no such curve, though single readings can be large or run the other way.
Potency is the fitted concentration of half-maximal effect.

The target of the experiment is Schistosoma mansoni thioredoxin glutathione reductase (TGR) (UniProt Q962Y6). As to the kind of experiment: qHTS Assay for the Inhibitors of Schistosoma Mansoni Peroxiredoxins. Note: nearly all actives have a fitted effect of over 60% in size. The following applies: purified TGR, DTNB reduction, TNB absorbance 405 nm; series mostly up to 114 µM. The gist of the method:
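Kinetic colorimetric format: TGR-catalysed, NADPH-driven DTNB reduction monitored via TNB absorbance. Enzyme dispensed at 20 nM; compound exposure 15 min at room temperature before reaction start.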
A general note: qHTS replaces the single test concentration by a dilution series.
With `O=C(NCc1ccco1)c1cc2sccc2n1Cc1ccc(F)cc1`, the Potency result is “inactive”.
In the case of `Cc1ccccc1NC(=O)Cn1c(=O)n(CCc2ccccc2)c(=O)c2ccccc21`, the Potency result was “inactive”.
The same measure for `COc1ccc(NC(=O)COc2ccc(C(=O)OCC(=O)N(C)C3CCS(=O)(=O)C3)cc2OC)cc1` (stereo unspecified): “inactive”.
The result for `Cc1c(NS(=O)(=O)c2ccc(Cl)cc2)c(=O)n(-c2ccccc2)n1C` reads “inactive”; that for `CCS(=O)(=O)Nc1ccc(C2=NN(C(C)=O)C(c3cccs3)C2)cc1` (stereo unspecified), “inactive”.
Consider `CCOc1ccc(N(Cc2ccccc2)C(=O)c2nc(S(C)(=O)=O)ncc2Cl)cc1`, for which the Potency is 8.91 µM (active).
The result for `CC(C)Cn1c(C2CC(=O)N(c3ccccc3Cl)C2)nc2ccccc21` (stereo unspecified) reads “inactive”; that for `CCn1cc(C(=O)NCc2ccc(C)cc2)c(=O)c2cc(S(=O)(=O)N3CCc4ccccc4C3)ccc21`, “inactive”.
The result for `CCOc1ccccc1CNCc1c(C(=O)O)c(C)n(Cc2ccc(C)cc2)c1C` reads “inactive”; that for `O=C(CSc1ccc(-c2ccco2)nn1)NCc1ccc2c(c1)OCO2`, 12.6 µM (active); that for `Cc1ccc(CNC(=O)C2CCCN2S(=O)(=O)c2ccc3c(c2)C(C)(C)C(=O)N3C)cc1` (stereo unspecified), “inactive”.
The same measure for `CC(=O)N1CCN(C(=O)c2cc(-c3ccc(C)o3)nc3ccccc23)CC1`: “inactive”; for `COc1ccc(-c2csc(NC3OC(=O)c4ccccc43)n2)cc1` (stereo unspecified): 5.62 µM (active).
In the case of `Cc1ccc(S(=O)(=O)c2c(Nc3cccc(Cl)c3)sc(C(=O)c3ccc4c(c3)OCO4)c2N)cc1`, the Potency result is “inactive”.
Turning to `O=C(O)CCCn1c(=O)c2cccn2c2ccc(F)cc21`, the Potency entry was “inactive”.
The same measure for `c1coc(-c2nc3nc4ccccc4n3nc2-c2ccco2)c1`: 44.7 µM (active).
In the case of `CCOC(=O)c1ccc(NC(=O)CCn2c(=O)oc3ccccc32)cc1`, the Potency entry was “inactive”.
The result for `COc1cc(Cl)c(C)cc1NC(=O)CSc1nnc(-c2ccco2)n1CC(C)C` reads 25.1 µM (active).
Regarding `CCc1ccc(NC(=O)CCCc2nnc3n(CCCOC)c(=O)c4sccc4n23)cc1`, the Potency result is “inactive”.
As to `CCc1ccc(NC(=O)c2cnc3c(-c4ccccc4)c(C)nn3c2C)cc1`, the Potency result was “inactive”.
The result for `C[C@@H]1NC(=O)c2cc([N+](=O)[O-])cc(F)c2NCCC[C@@H](C(N)=O)NC(=O)[C@H](CC(N)=O)NC1=O` reads “inactive”; that for `NC(=O)C1CCN(C2OC(=O)c3ccccc32)CC1` (stereo unspecified), “inactive”.
The result for `C=CCN(N=Nc1cccc([N+](=O)[O-])c1)c1cccc([N+](=O)[O-])c1` reads 20 µM (active); that for `CCOc1cc2[nH]c(=O)n(Cc3ccc(C(=O)NCCN(CC)CC)cc3)c(=O)c2cc1OCC`, “inactive”.
The same measure for `CO/N=C(\C(=O)N[C@@H]1C(=O)N2C(C(=O)O)=C(COC(C)=O)CS[C@H]12)c1csc(N)n1` (stereo in doubt): “inactive”; for `Cc1ccc(CNC(=O)C(=O)c2cn(CC(=O)N3CCOCC3)c3ccccc23)cc1`: “inactive”.
As to `O=C(OCN1C(=O)c2ccccc2C1=O)/C(=C\c1ccco1)NC(=O)c1ccccc1`, the Potency entry was “inactive”.
For `COCCCNC(=O)Cc1ccc(-n2c(C)nc3cccnc32)cc1`, the Potency entry is “inactive”.
Take `CCN(CC(=O)Nc1ccc(Cl)c(S(=O)(=O)N(C)C)c1)Cc1nc2ccccc2c(=O)[nH]1`: the Potency is 39.8 µM (active).
Take `Cc1ccc(C)c(N2CCN(c3ccc4cc(S(=O)(=O)N5CCC(C)CC5)ccc4n3)CC2)c1`: the Potency result is “inactive”.
In the case of `Cc1cccc(-n2c(O)c(/C=N/N3CCOCC3)c(=O)[nH]c2=S)c1`, the Potency result is “inactive”.
The same measure for `O=C(CCn1nnc2ccccc21)OCC(=O)c1ccc([N+](=O)[O-])cc1`: “inactive”; for `COc1ccc(CNC(=O)CC2Oc3ccc(C)cc3NC2=O)cc1` (stereo unspecified): “inactive”; for `COc1ccccc1C(CNC(=O)c1cccc(NS(=O)(=O)c2ccc(Br)cc2)c1)N(C)C` (stereo unspecified): “inactive”.
The same measure for `CCCCN(CC(=O)Nc1cccc(S(=O)(=O)N2CCCC2)c1)Cc1nc2ccccc2c(=O)[nH]1`: 22.4 µM (active).
On to `CC(C)N(C)C(=O)CCc1nnc(CCc2c[nH]c3ccccc23)o1`, for which the Potency result was “inactive”.
For the molecule `Cc1nc(-c2ccc(Cl)cc2)sc1C(=O)CBr`, the Potency is 39.8 µM (active).
As to `COc1ccc(CNC(=O)Cc2coc3ccc(C(C)C)cc23)cc1`, the Potency entry is “inactive”.
The result for `CCOc1ccccc1C(=O)NCc1ccc2c(c1)CCN2C(=O)c1ccc(F)cc1` reads “inactive”; that for `CCOC(=O)c1ccc(-c2ccc(/C=C(\C#N)C(=O)Nc3ccc(OCC)cc3)o2)cc1`, “inactive”.
The result for `O=C(NCc1ccco1)c1cccn2c(=O)c3c4c(sc3nc12)CCCC4` reads 12.6 µM (active); that for `CC(=O)Nc1cccc(NC(=O)CSc2nccn2Cc2ccc3c(c2)OCO3)c1`, “inactive”; that for `Cn1c(=O)c([N+](=O)[O-])c(Oc2ccccc2)c2ccccc21`, 2.82 µM (active).
The same measure for `Cc1ccc(NC(=O)CCCn2c(=O)c3cccn3c3ccccc32)cc1Cl`: “inactive”; for `CCCCS(=O)(=O)c1oc(-c2cccs2)nc1S(=O)(=O)c1ccccc1`: 0.501 µM (active).
For `Cc1c(Cl)cccc1NC(=O)Nc1ccc(C(=O)N2CCCC2)cc1`, the Potency result was “inactive”.
Consider `COc1ccc(C2(Nc3cccc(F)c3)C(=O)c3ccccc3C2=O)cc1`, for which the Potency entry was “inactive”.
For the molecule `CCCc1cc(=S)n2c([nH]c3ccccc32)c1C#N`, the Potency was 0.631 µM (active).
As to `CCOc1ccc2[nH]c(=O)c(CN(Cc3nnnn3Cc3ccccc3)CC3CCCO3)cc2c1` (stereo unspecified), the Potency entry was “inactive”.
`CCCNC(=O)c1ccc2c(c1)ncn2-c1ccc(C)cc1C`: the Potency result is “inactive”.
The same measure for `CSc1ccc(C2c3c(oc4ccccc4c3=O)C(=O)N2CCCN2CCOCC2)cc1` (stereo unspecified): “inactive”; for `COc1ccccc1-n1c(-c2ccc(C)cc2)cn2c3c(=O)n(C)c(=O)n(C)c3nc12`: “inactive”; for `COc1ccccc1C(=O)Nn1cnnc1`: “inactive”.
The same measure for `CC(C)(C)OC(=O)N1CCC(c2c(C(=O)N3CCN(c4cccc(Cl)c4)CC3)cnn2-c2cccc(Cl)c2)CC1`: “inactive”; for `COc1cccc(N2CCN(C3CC(=O)N(c4ccc(Cl)cc4)C3=O)CC2)c1` (stereo unspecified): 39.8 µM (active); for `O=S(=O)(Nc1ccc2nc(-c3ccco3)[nH]c2c1)c1ccccc1`: 10 µM (active).
The same measure for `Cc1nc2c(-c3ccc(F)cc3)c(C)nn2c(C)c1CCC(=O)NCc1ccco1`: “inactive”; for `CC(C)CC(=O)NCC(c1ccc2c(c1)OCO2)N1CCN(c2ccc(F)cc2)CC1` (stereo unspecified): “inactive”; for `CC(C)N(C(=O)CN1CCN(S(=O)(=O)c2ccc(Br)s2)CC1)C(C)C`: “inactive”.
Take `Cc1cc(C)cc(NC(=O)CCCc2nc(-c3ccccc3Cl)no2)c1`: the Potency result was “inactive”.
Take `COc1ccc(Cc2nc3ccc(C(=O)NCc4ccccc4Cl)cc3o2)cc1`: the Potency entry is “inactive”.
The same measure for `COc1ccccc1-c1cc2nc(C)c(CCC(=O)NC3CCCCC3)c(C)n2n1`: “inactive”.
The result for `COc1ccc(-c2nn(CC(=O)NC3CCCC3)c3c2cnc2ccc(F)cc23)cc1` reads “inactive”.
The same measure for `O=C(Nc1ccc(N2CCCC2=O)cc1)c1cncc(Br)c1`: “inactive”; for `CN(C)S(=O)(=O)c1cccc(NC(=S)N/N=C/C(=O)c2ccccc2)c1`: “inactive”.
As for `Cc1ccc(S(=O)(=O)NCCSc2ccccc2)cc1[N+](=O)[O-]`, the Potency entry is “inactive”.
The same measure for `COc1ccc(Cl)cc1N(C)C(=O)c1cc2c(=O)oc3ccc(C)cc3c2s1`: “inactive”; for `CCCC12CN3CC(CCC)(CN(C1)C3c1c[nH]c3ccc(OC)cc13)C2=O` (stereo unspecified): “inactive”; for `COCCNC(=O)c1ccc2c(c1)N=C(C)c1cc(C)ccc1S2`: “inactive”.
As to `COc1ccc(-c2onc(C)c2C)cc1S(=O)(=O)NCCc1ccccc1`, the Potency entry was “inactive”.
The same measure for `Cc1nc(-c2ccccc2)sc1C(=O)/C=C/N(C)C`: “inactive”; for `O=C(CCl)Nc1ccc(Sc2ccc(NC(=O)CCl)cc2)cc1`: 2.82 µM (active); for `CN(C)S(=O)(=O)c1ccc(C(=O)N(Cc2cccnc2)c2nc3c(F)cc(F)cc3s2)cc1`: “inactive”.
The same measure for `COc1ccccc1CNCc1ccc(C(=O)O)s1`: “inactive”; for `CCN(CC)S(=O)(=O)c1ccc(C(=O)N=c2sc3cccc(OC)c3n2C)cc1`: “inactive”; for `Cc1c(NC(=O)/C=C/C(=O)O)cccc1[N+](=O)[O-]`: 50.1 µM (active).
The result for `O=[N+]([O-])c1cnc2ccc3ccccc3c2c1` reads “inactive”; that for `COC(=O)c1ccc(COc2ccc(C#N)cc2)o1`, “inactive”; that for `CCCOC(=O)c1c(NC(=O)c2cc3nc(-c4ccc(OC)cc4)cc(C(F)(F)F)n3n2)sc2c1CCCC2`, “inactive”.
Regarding `CC(C)(C)n1cnnc1Sc1ccc([N+](=O)[O-])cn1`, the Potency result is “inactive”.
The same measure for `COc1cccc(CNC(=O)c2ccc3c(c2)sc2nc(-c4cccc(OC)c4)cn23)c1`: “inactive”; for `O=C(O)c1ccc(NC(=O)c2ccc(COc3ccc(Cl)cc3)o2)cc1`: “inactive”; for `O=C1C=C(c2ccc(Cl)cc2)C(=O)N1Nc1ccccc1`: “inactive”.
The result for `COC(=O)c1cc(NC(=O)c2cnc(SC)nc2-c2ccccc2)cc(C(=O)OC)c1` reads “inactive”; that for `COc1ccc(S(=O)(=O)NCCCCOc2ccc(Cl)cc2)cc1`, “inactive”; that for `O=C(CSc1nnc(-c2ccc(NS(=O)(=O)c3ccccc3)cc2)o1)NCC1CCCO1` (stereo unspecified), “inactive”.
The same measure for `Cc1ccc(C(=O)Oc2ccc(C(=S)N3CCOCC3)cc2)cc1`: “inactive”; for `CCOc1ccc2nc(N3CCC(C(=O)Nc4cc(C)ccc4C)CC3)sc2c1`: “inactive”.
On to `O=C(c1ccccc1F)N1CCC(c2nc3c(nnn3Cc3cccc(F)c3)c(=O)[nH]2)CC1`, for which the Potency entry was “inactive”.
In the case of `O=C(Nc1ccc(F)cc1F)c1ccc2c(=O)n3c(nc2c1)CCCCC3`, the Potency result is “inactive”.
Turning to `CCCCn1c(SCc2ncc(-c3ccccc3)o2)nc2cc(S(N)(=O)=O)ccc21`, the Potency was 20 µM (active).
For `CCCNc1ncnc2c1c(-c1ccccc1)cn2-c1ccc(OCC)cc1`, the Potency result was “inactive”.
On to `O=C(Nc1ccccc1N1CCCC1)c1ccc2ccccc2c1`, for which the Potency entry was “inactive”.
The result for `O=C(Cn1ncc2c3ccccc3n(Cc3ccccc3)c2c1=O)NC1CCCCCC1` reads “inactive”; that for `Cc1ccc2sc(N(CCN(C)C)C(=O)/C=C/c3cccs3)nc2c1C`, “inactive”.
The same measure for `O=C(NNC1CC(=O)N(c2cccc(Cl)c2)C1=O)c1cccnc1` (stereo unspecified): “inactive”.

(Values after PubChem BioAssay AID485364 (National Center for Advancing Translational Sciences (NCATS), 2010).)
